About 83,000 compounds went through this panel and 20% of them were active in at least one assay; those are over-represented in the sample as a whole.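 In brief: 96-well plates, 48 h treatment, single concentration, percent growth endpoint.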 Unmarked numbers belong to inactive results. Active and inactive are the calls of the source. How the source made its calls: active means growth percent below 10; inactive means the rest.

The assay relates to HL-60(TB) leukemia. The assay is described as follows: NCI-60 one-dose screen, 48 h (100 = growth as untreated, 0 = no growth, -100 = all killed). The note with it: 10 µM unless noted.
Regarding `Cc1nc2sc(C(=O)Nc3cccc(Br)c3C)c(N)c2cc1C(O)c1ccccc1` (stereo not given), the growth was -46.6% (active).
With `COC(=O)Nc1nc2ccc(C3(c4ccc(F)cc4)OCCO3)cc2[nH]1` the figure was -25.1% (active); with `Cc1cc(=O)oc2cc(OCc3cn(CC(O)CO)nn3)ccc12` (stereo not given), 110%; with `CC(C)(C)[Si](C)(C)OC1[C@@H](O[Si](C)(C)C(C)(C)C)[C@@H](CNC(=O)NC(=O)CCl)O[C@H]1n1cnc2c(NC(=O)Nc3ccccc3)ncnc21` (stereo not given in full), -73.1% (active).
The figure for `COC(=O)C(Cc1ccccc1)n1cc(COc2nc(Cl)nc(Nc3ccc(Cl)cc3)n2)nn1` (stereo not given) is 72.2%; for `C(=C\c1cn(-c2ccccc2)nc1-c1ccccc1)/c1nnc(-c2c[nH]c3ccccc23)o1` it is 98.1%; for `CC12O[C@H](C[C@@H](O)[C@H]1O)n1c3ccccc3c3c4c(c5c6ccccc6n2c5c31)C(=O)N(CCCN)C4=O` it is 4.62% (active).
The figure for `O=c1oc2ccccc2cc1-c1nn(-c2ccccc2)cc1/C=N/Nc1nc(-c2ccccc2)c(N=Nc2ccccc2)s1` is 58.1%.
`CN1CCN(Cc2ccc(NC(=O)c3cncc(C#Cc4cnn5ccccc45)c3)cc2C(F)(F)F)CC1`: the growth is -21.3% (active).
Take `O=C(N/N=C/c1ccc([N+](=O)[O-])cc1)c1ccc2nc(-c3ccc(Cl)cc3)[nH]c2c1`: the growth was 6.58% (active).
The figure for `O=C(O)/C=C\C(=O)Nc1cccc2ccccc12` is 56.7%; for `CN(C)CC(O)c1ccc2cc(Br)c3ccccc3c2c1` (stereo not given) it is 43.7%; for `N#Cc1c(-c2ccc(F)cc2)cc(-c2cccc(Cl)c2)[nH]c1=O` it is 84.9%.
The figure for `Nc1c(C(=O)c2ccc(Cl)cc2)sc(Nc2ccccc2)c1-c1nc2ccccc2s1` is 69.6%; for `NC(=O)NCCCC(N)C(=O)O` (stereo not given) it is 105%; for `Cc1ccc(-c2nc3nc(-c4ccccc4)nc(N4CCCNCC4)c3o2)cc1` it is -69.8% (active).
The figure for `c1ccc2cc(-c3n(Cc4ccc5ccccc5n4)c4ccccc4[n+]3Cc3ccc4ccccc4n3)ccc2c1` is -55.1% (active); for `N#CC1=C(N)Oc2c(sc3c(Br)cccc23)C1c1ccc([N+](=O)[O-])cc1` (stereo not given) it is -13.7% (active).
Turning to `COc1ccc(C2(Cl)c3ccccc3N(c3ccccc3)c3ccccc32)cc1`, the growth is -22.3% (active).
In the case of `CCn1cc(C(=O)N/N=C/c2cccc(F)c2)c(=O)c2cc(F)c(N3CCNC(C)C3)c(F)c21` (stereo not given), the growth is 65.5%.
For the compound `O=c1c2cccc3c(N4CCOCC4)ccc(c32)c2nc3ccccc3n12`, the growth is 80.2%.
The figure for `CCN=C1C=CC(=C(c2ccc(N(C)C)cc2)c2ccc(N(C)C)cc2)c2ccccc21` is -9.26% (active); for `CC(=O)/C(Br)=C/c1ccc(Br)o1` it is -18.8% (active); for `COc1ccc(C(=O)/C=C/c2cc3c(c(OC)c2)OCC(=O)N3)cc1` it is 6.81% (active).
The figure for `COc1cc2cc(Oc3ccc(NC(=O)Nc4cccc(C(F)(F)F)c4)cc3)c(C)nc2cc1OCCN1CCCCC1` is -51.9% (active).
The figure for `COc1ccc(/C=N/Nc2cc(=O)[nH]c3ccc(Cl)cc23)cc1` is 45.3%.
With `Fc1ccc(C2CC(c3cccc(Nc4ccncc4)c3)=NN2c2ccc(Cl)cc2)cc1` (stereo not given), the growth is 17.2%.
The figure for `Nc1cc2c(cc1Br)-c1cc(Cl)ccc1C2=O` is 83.8%; for `CNCCn1c(=O)c2cc(OC)c(OC)cc2c2ccc3cc4c(cc3c21)OCO4` it is -25.7% (active); for `O=C(NNC(=O)c1cccc(Cl)c1)c1ccccc1` it is 94.3%.
The figure for `Brc1cnc2ccccc2c1` is 89.1%.
The figure for `CCCCNCC(=O)Nc1ccc(C(=O)OCC)cc1` is 86.9%; for `C=C(C)[C@@H]1CC[C@]2(C(=O)NC3CCCCC3)CC[C@]3(C)[C@H](CC[C@@H]4[C@@]5(C)CCCNC(C)(C)[C@@H]5CC[C@]43C)[C@@H]12` it is 23.7%.
In the case of `COc1cc2ncnc(-n3ncc4cc(NC(=O)Nc5ccccc5)ccc43)c2cc1OC`, the growth was -15.9% (active).
The figure for `Nc1c(C(=O)Nc2ccccn2)sc2nc3c(cc12)C(=O)CCC3` is 5.15% (active); for `CCCOC(=O)Nc1nc2ccc(SCC)cc2s1` it is 76.4%.
`COc1cc(C(=O)N2CCN(c3ccccc3OC)CC2)c(NC(=O)c2cnccn2)cc1OCc1ccccc1`: the growth is 47.5%.
Consider `CC/C(=C(/c1ccc(Cl)cc1)c1ccc(OCCN2CCCCC2)cc1)c1ccc(Cl)cc1`, for which the growth was 68.5%.
With `CC1CCCN(CCCCCOc2ccc3oc4ccccc4c(=O)c3c2)C1` (stereo not given) the figure was 45.5%; with `Nc1nc(N)c(NC(=O)CNc2ccc(C(=O)O)cc2)c(N)n1`, 107%.

The values are drawn from PubChem BioAssay (NCI).
